High-throughput results as filed in PubChem BioAssay.
MARV entry inh: qHTS for inhibitors of binding or entry into cells for Marburg Virus | Marburg virus pseudotyped entry inhibition, cell reporter | Potency, µM (titrated, usually from 37.8 µM), hits mostly inhibitors | 300,000 tested, 1.8% active; calls by dose curve; tested in HEK293 cells
Pf growth 48h: Primary qHTS for delayed death inhibitors of the malarial parasite plastid, 48 hour incubation. 310,000 tested, 5.9% active. P. falciparum luciferase growth in erythrocytes, 48 h. Potency, µM (top dose mostly 28.7 µM), hits mostly inhibitors. AID 504832, 2011
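In quantitative HTS format, infected erythrocytes bearing luciferase-reporter parasites were treated for a single generation at 37 C. Luminescence after adding detection reagent served as the growth measure.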
HCMV antiviral: qHTS Assay for inhibitors of the human cytomegalovirus (HCMV); activity change, negative = inhibition, % at 57.5 µM; 410,000 tested, 4.5% active; AID 1259415, 2018; HFF cells, HCMV-luciferase reporter, 72 h; active compounds read low; in the data active = activity change below about -60%; inconclusive = no clear call, values can overlap the other calls; inactive = above about -39%
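Two-dose cell screen: HFF monolayers treated with compounds and infected with luciferase-expressing HCMV at 1 PFU/cell, 72 h at 37C, then lysed for luciferase measurement.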
Pf growth 96h: Primary qHTS for delayed death inhibitors of the malarial parasite plastid, 96 hour incubation. 320,000 tested, 6.9% active. AID 504834, 2011. P. falciparum luciferase reporter growth, 96 h. Potency, µM (top dose mostly 28.7 µM), hits mostly inhibitors
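Infected RBCs, 2% Hct / 0.05% parasitemia final; luciferase-reporter P. falciparum; cpd 96 h, 37 C, 5% CO2; luciferase detection reagent; luminescence.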
LASV entry inh: qHTS for Inhibitors of binding or entry into cells for Lassa Virus; AID 540256, 2011; Potency, µM (titrated, usually from 37.9 µM), usual class: inhibitors; Lassa virus pseudotype entry inhibition, cell reporter; 300,000 tested, 1.2% active; calls by dose curve; tested in HEK293 cells; note: nearly all actives have a fitted effect of over 50% in size
HCV inhibitor: qHTS Assay for Inhibitors of Hepatitis C Virus (HCV). Potency, µM (highest dose often 41.8 µM), most hits filed as inhibitors. Huh7.5.1 HCVcc-Cre infection, luciferase reporter, 44 h. 340,000 tested, 3.4% active
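Antiviral activity was scored by luciferase reporter output from cells infected with HCVcc-Cre (~0.5 moi) in presence of compound, 44 h infection period, cells seeded 1,000/well 4 h prior.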
Numbers stand for hits; . = inactive; ? = inconclusive; / = no result shown; [ ] = another dose, or the depositor's remark. Rows were chosen to be rich in hits. Some 14% of all compounds tested hit in one or more screens of this group. Unless noted, calls come from the whole dose curve; as a rule, active = well fitted inhibition curve with a large enough effect; inconclusive = small, poorly fitted or top-dose-only effect, or another doubt; inactive = no such curve, though single readings can be large or run the other way.

SMILES	MARV entry inh	Pf growth 48h	HCMV antiviral	Pf growth 96h	LASV entry inh	HCV inhibitor
CN1C(=O)/C(=C/c2cccc(Cl)c2)Sc2ccc(C(=O)NCc3cccnc3)cc21	/	9.3µM	.	?	/	10µM
Cc1ccc(-c2csc(=Nc3ccccc3)n2CCCO)cc1	.	/	.	/	.	/
COc1cccc(C(C)(O)c2nc(-c3ccc(C)c(C)c3)cs2)c1 (stereo not drawn)	/	/	.	/	/	/
CCOc1ccc(NC(=O)c2cc(=O)c3ccc(C)c(C)c3o2)cc1	.	/	.	/	.	/
Cc1ccc(N(C(=O)COc2ccccc2C)S(=O)(=O)c2ccc(Cl)cc2)cc1	/	/	.	/	?	/
CCOCCOC(=O)c1[nH]c2c(c1C)C(=O)CC(c1cc(OC)c(OC)c(OC)c1)C2 (stereo not drawn)	?	/	-61.8	?	.	5.01µM
COc1ccccc1CNC(=O)C(NS(=O)(=O)c1cccs1)C(C)C (stereo not drawn)	?	/	?	/	.	/
CC(=O)c1ccc(OCC(O)CN2CCN(CC(O)COc3ccc(C(C)=O)cc3)CC2)cc1 (stereo not drawn)	?	?	.	.	.	.
O=C(CN1CCN(S(=O)(=O)c2ccccc2)CC1)Nc1ccccc1C(=O)c1ccccc1	?	13.1µM	?	4.65µM	?	?
Cn1c(=O)c2sccc2n2c(CCCC(=O)N3CCN(c4ccccn4)CC3)nnc12	/	?	.	9.3µM	/	.
Cc1sc(NC(=O)c2ccco2)nc1-c1ccc2c(c1)CC(C)N2C(=O)C1CC1 (stereo not drawn)	10.3µM	?	-96.9	.	9.2µM	5.01µM
Cc1cc2c(cc1C)NC(c1nc3ccccc3[nH]1)C1=C(CC(C)(C)CC1=O)N2 (stereo not drawn)	.	.	-105	.	.	.
CCCOC(=O)c1[nH]c2c(c1C)C(=O)CC(c1ccc(OC)c(OC)c1)C2 (stereo not drawn)	.	?	?	?	.	.
O=C(Nc1nccs1)c1cc([N+](=O)[O-])ccc1Cl	/	?	-103	.	/	.
Cc1csc(=Nc2c(C)n(C)n(-c3ccccc3)c2=O)n1Cc1ccccc1	.	.	.	.	.	.
Cc1nc2sccn2c(=O)c1S(=O)(=O)NCc1ccccc1	.	.	.	.	.	.
COc1cc(/C=C/c2ccc3cccc([N+](=O)[O-])c3n2)ccc1OCC#N	?	.	-93.4	.	?	4.47µM
C=CCc1cc(OC)c(O)c(C(=O)NCCO)c1	/	.	/	.	/	/
Cc1ccc(S(=O)(=O)N(CC(=O)N2CCCCCC2)c2ccccc2)cc1	.	/	.	?	6.5µM	.
CCCCCCCC1=CC2=C(Cl)C(=O)C(C)(OC(C)=O)C(=O)C2=CO1 (stereo not drawn)	.	/	/	/	?	/
O=C(Nc1cccc(C(=O)N2CCOCC2)c1)c1cccnc1	.	.	.	/	.	.
Cc1oc2cc3oc(=O)c(CC(=O)N4CCCCC4)c(C)c3cc2c1C	.	/	-70.8	/	.	/
O=C(c1ccc(Br)cc1)N1CCCC(c2nc(-c3cccs3)no2)C1 (stereo not drawn)	/	.	.	?	/	.
CCN(CC(=O)NCc1ccc(F)cc1)C(=O)c1ccc2c(c1)OCO2	/	.	.	.	/	.
CC(C)N(C(=O)COC(=O)[C@@H]1CC(O)CN1S(=O)(=O)c1ccc(C(C)(C)C)cc1)C(C)C (stereo partly drawn)	?	4.1µM	.	6.6µM	.	.
SMILES	MARV entry inh	Pf growth 48h	HCMV antiviral	Pf growth 96h	LASV entry inh	HCV inhibitor
COc1cc(CN2C[C@@H](CO)O[C@@H](n3cnc4c(NCc5ccncc5)ncnc43)C2)cc(OC)c1OC	/	/	.	/	/	/
COc1ccc(C(=O)CC(=O)c2ccccc2)cc1	.	/	.	/	?	.
Nc1cc(=O)[nH]c(=O)n1-c1cccc(F)c1	.	.	-84	.	.	.
Cc1ccc(-c2nn(-c3ccccc3)c3[nH]c(=O)c(CNCc4ccccc4)cc23)cc1	?	1.04µM	.	.	.	?
Cc1cc(C)n(CCNC(=O)c2cc(COc3ccc4ncccc4c3)on2)n1	/	?	.	.	/	?
COc1ccc2c(c1)CCc1c(C(=O)Nc3c(C)nn(Cc4ccc(Cl)c(Cl)c4)c3C)noc1-2	.	/	-88	/	.	/
CCOc1ccc(NC(=O)C(CC(=O)O)Cc2ccc(Br)cc2)cc1 (stereo not drawn)	?	.	.	9.3µM	.	.
O=C(CCc1cn2ccccc2n1)NC1CCCc2c1cnn2-c1ccccc1F (stereo not drawn)	/	.	.	13µM	/	.
CCCCNc1nc2c(c(=O)n(Cc3ccc(Cl)cc3)c(=O)n2C)n1C	?	/	.	/	.	/
COc1ccccc1NS(=O)(=O)c1cc2c(cc1Cl)NC(=O)CO2	/	/	.	/	.	/
COC(=O)CCC(=O)Oc1ccc(OC(=O)CCC(=O)OC)cc1	.	?	/	.	.	.[0.335 µM]
CCOc1ccc(S(=O)(=O)N2c3ccccc3CC2C)cc1 (stereo not drawn)	?	?	.	/	?	8.9µM
CCOc1ccc2nc(S(=O)(=O)NC(=O)C3(C)CCN3C(=O)c3cc(C)n(C)n3)sc2c1 (stereo not drawn)	/	/	.	/	/	/
O=c1[nH]nc(SCCS(=O)(=O)c2ccc(F)cc2)n1-c1ccc2c(c1)OCCO2	?	.	-81	.	.	.
CC(C)NC(=O)CN1C(=O)c2ccccc2S1(=O)=O	?	.	.	.	.	.
Fc1ccccc1CSc1nncn1NC/C=C/c1ccccc1	.	?	.	.	.	.
CCCN(CCC)S(=O)(=O)c1ccc(C(=O)Nc2cccc(-c3nc4ccccc4[nH]3)c2)cc1	/	/	-88	/	?	/
COC(=O)c1ccc2c(c1)NC(=O)CS2	?	12µM	.	.	.	.
FC(F)(F)c1cccc(NC(=S)NC(c2ccccc2)c2ccccc2)c1	?	3.7µM	.	2.62µM	.	?
CN1CCN(c2ccccc2NC(=O)c2c(F)cccc2F)CC1	.	?	.	3.7µM	.	.
CCN(CC)CCNC(=O)c1ccc(NC(=O)c2ccc(F)cc2)cc1	/	?	.	.	/	.
Cc1nnc(C)c2c(C)n(C(C)c3ccccc3)c(C)c12 (stereo not drawn)	.	8.3µM	?	.	.	10µM
Fc1ccc(CNC2CCN(Cc3ccccc3)CC2)cc1	/	9.3µM	.	1.2µM	/	?
O=C(NCCO)c1cc2c([nH]c3ccccc32)c(-c2ccc(F)cc2)n1	.	?	.	15µM	.	11µM
COc1ccc(CN2CCN(CCCc3ccccc3)C(CCO)C2)c(O)c1 (stereo not drawn)	?	?	.	2.94µM	.	?
SMILES	MARV entry inh	Pf growth 48h	HCMV antiviral	Pf growth 96h	LASV entry inh	HCV inhibitor
COCCn1c(C)cc(C(=O)COC(=O)c2ccc(NC(=O)CC#N)cc2)c1C	?	.	.	/	.	.
CCOC(=O)c1cn(CC2CC2)c2cc(F)c(F)cc2c1=O	.	.	.	?	.	14µM
CCc1ccc(CN(C(=O)COc2c(C)cccc2C)C2CCS(=O)(=O)C2)cc1 (stereo not drawn)	/	?	-108.7	?	/	.
CC(OC(=O)c1cccnc1Cl)C(=O)NCc1ccccc1 (stereo not drawn)	/	.	.	.	/	.
Cc1cc(C)cc(NS(=O)(=O)c2ccc3c(c2)OCC(C(=O)N2CCCC2)O3)c1 (stereo not drawn)	/	/	.	/	.	/
CCOC(=O)c1c(C)[nH]c(C(=O)N/N=C/c2cccc(OC)c2)c1C	?	.	.	.	?	22µM
